From PubChem BioAssay
ATXN2 expr inh: Primary qHTS for Inhibitors of ATXN expression; HEK-293 ATXN2-luciferase reporter, luminescence, 24 h; Potency, µM (series often up to 57 µM), usual class: inhibitors; 360,000 compounds, 0.72% hits; note: nearly all actives have a fitted effect of over 55% in size
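ATXN2-luciferase reporter cells (luciferase flanked by upstream and downstream ATXN2 gene portions) were treated 24 h at 37 °C with compounds at up to 57 uM. SteadyGlo luminescence gave expression; GF-AFC fluorescence gave viability.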
Gal4-VP16 FLuc: VP16 counterscreen qHTS for inhibitors of ROR gamma transcriptional activity; Drosophila S2 Gal4-VP16 UAS-luciferase, luminescence, 20 h; Potency, µM (doses to about 53.6 µM), hits mostly inhibitors; AID 2546, 2010; 310,000 compounds, 3.5% hits;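 note: Gal4-VP16 expression switched on by copper sulfate through the metallothionein promoter; nearly all actives have a fitted effect of over 50% in size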
TGFb SMAD3 inh: qHTS for Inhibitors of TGF-b; Potency, µM (titrated, usually from 46.1 µM), usual class: inhibitors; HepG2 CAGA-GFP TGF-b/SMAD3 reporter, GFP fluorescence, 18 h; TGF-beta stimulated, 500 pg/mL final; 410,000 compounds, 1.2% hits; note: nearly all actives have a fitted effect of over 65% in size
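HEPG2 CAGA-GFP cells (1000/well, DMEM with 1% FBS) were pre-incubated 2 h at 37 degrees C, given compound by pin tool, then stimulated with TGF-beta at 500 pg/mL final for 18 h before per-cell GFP fluorescence imaging.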
S2 tox: Viability Counterscreen for Primary qHTS for Inhibitors of ATXN expression | S2 cells (HEK-293 line with an ATXN2-luciferase reporter) viability, CellTiter-Fluor protease fluorescence, 24 h | Potency, µM (top dose mostly 56.7 µM), hits mostly cytotoxic | 400,000 compounds, 0.49% hits; note: nearly all actives have a fitted effect of over 40% in size
RORgamma inh: qHTS for inhibitors of ROR gamma transcriptional activity. Nuclear receptor ROR-gamma (Mus musculus), P51450. Drosophila S2 Gal4-RORgamma UAS-luciferase reporter, 20 h. Potency, µM (series often up to 53.6 µM), actives largely listed as inhibitors. 310,000 compounds, 5.4% hits; note: nearly all actives have a fitted effect of over 60% in size
Target sequence (P51450 whole entry, looked up, the tested form may be a part): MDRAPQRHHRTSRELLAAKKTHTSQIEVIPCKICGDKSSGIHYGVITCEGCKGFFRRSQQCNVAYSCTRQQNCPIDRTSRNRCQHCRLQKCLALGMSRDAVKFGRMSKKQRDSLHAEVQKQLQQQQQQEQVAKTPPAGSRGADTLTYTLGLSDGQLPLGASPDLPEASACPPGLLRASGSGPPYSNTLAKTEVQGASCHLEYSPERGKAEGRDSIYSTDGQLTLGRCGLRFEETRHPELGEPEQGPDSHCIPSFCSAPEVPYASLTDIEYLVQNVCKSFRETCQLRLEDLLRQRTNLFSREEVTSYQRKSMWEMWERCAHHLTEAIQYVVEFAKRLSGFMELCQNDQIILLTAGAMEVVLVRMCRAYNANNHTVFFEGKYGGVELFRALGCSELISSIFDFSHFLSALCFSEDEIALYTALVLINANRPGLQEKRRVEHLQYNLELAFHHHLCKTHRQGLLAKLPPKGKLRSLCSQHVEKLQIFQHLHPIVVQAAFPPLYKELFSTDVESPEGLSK
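Stable Schneider cell line, Gal4 DNA-binding domain fused to ROR gamma, UAS-luciferase. Cmpd 1 hr RT → CuSO4 700 uM final → 20 hr RT → luciferase reagent 10 min → luminescence.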
HepG2 tox: qHTS for Inhibitors of TGF-b: Cytotox Counterscreen. HepG2 CAGA-GFP viability, ATP luminescence, 18 h. Potency, µM (doses to about 46.1 µM), hits mostly cytotoxic. 410,000 compounds, 0.76% hits. AID 588856, 2011
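HepG2 CAGA-GFP cells (1000/well, DMEM with 1% FBS) received compound, then TGF-beta at 500 pg/mL final, and were incubated 18 hours at 37 degrees C. Viability was read by CellTiter-Glo luminescence. Media-only wells were set as complete cell-killing and DMSO as no toxicity.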
Hits are given with their value; n = inactive; u = inconclusive; x = not tested or not shown; ! = repeats disagree; [ ] = remark or other dose. A selection: hits, their analogues and other compounds. The true share with any hit is near 6.3%. Calls come from the whole dose curve; as a rule, active = well fitted curve in the direction sought with a large enough effect; inconclusive = small, poorly fitted or top-dose-only effect, or another doubt; inactive = no such curve, though single readings can be large; an effect the other way counts as inactive or inconclusive.

SMILES | ATXN2 expr inh | Gal4-VP16 FLuc | TGFb SMAD3 inh | S2 tox | RORgamma inh | HepG2 tox
COc1cc2[nH]c(=O)n(CCCC(=O)NCc3ccccc3Cl)c(=O)c2cc1OC | n | x | n | n | x | n
COc1ccccc1COCC(O)CNCCc1ccc(C(F)(F)F)cc1 (centres undefined) | u | n | u | n | n | n
CCc1nc2ccc(C(=O)NCCc3ccccn3)cn2c1N(C)Cc1ccc(N(C)C)cc1 | n | x | u | n | x | 13µM
O=C(Nc1cccc(Cl)c1)Nc1nc(-c2ccc(Cl)cc2)cs1 | n | n | u | n | u | n
COCCn1c(=S)[nH]c2cc(C(=O)N3CCN(c4ccccc4OC)CC3)ccc2c1=O | n | u | n | n | 14µM | n
Cc1cccc(CSCCNC(=O)COc2ccc(Cl)cc2)c1 | n | n | n | n | n | n
Cc1ccccc1/C=N/NC(=O)Cn1cnc([N+](=O)[O-])n1 | n | n | n | n | n | n
CCOC(=O)c1c(C)cc(O)c(C=O)c1O | x | u | x | x | 11.2µM | x
CN(C)c1ccc(C(=O)/C=C/c2ccccc2)cc1 | n | u | n | n | 11µM | n
COC(=O)c1ccc2c(c1)C(C)(C)C(/C=C/c1ccccc1O)=[N+]2C | 3.5µM | n | u | 7.9µM | n | 6.3µM
CCOc1cc(OCC)cc(C(=O)NC(=S)Nc2cccc(C(F)(F)F)c2)c1 | n | n | n | n | 5µM | n
Cc1cccc(/C=C/c2onc(C)c2[N+](=O)[O-])n1 | u | x | n | 18µM | x | n
Cc1ccc(-n2nnnc2C(Cl)(Cl)c2nnnn2-c2ccc(C)cc2)cc1 | u | 7.1µM | n | u | 18µM | n
CC(C)Oc1cc(F)ccc1-c1cc(C(=O)Nc2cccc(C(F)(F)F)c2)[nH]n1 | u | x | u | 28.2µM | x | n
O=c1cc2oc3cc(O)c(O)cc3c(-c3ccccc3[N+](=O)[O-])c-2cc1O | x | u | n | 16µM | n | n
CC1CCCCC1NC(=O)CSc1nnc(-c2ccco2)n1N (centres undefined) | x | x | n | n | x | n
CCN1CNC(=S)N(Cc2ccccc2)C1 | n | u | n | n | 15.8µM | n
CCc1nnc(NC(=O)CSc2nnc(-c3ccco3)n2C)s1 | n | n | n | n | n | n
Cc1[nH]c(-c2ccc(F)cc2)cc1C(=O)N1CCN(c2cccc(Cl)c2)CC1 | u | n | 25µM | u | n | n
O=C(c1cc(C(F)(F)F)cc(C(F)(F)F)c1)N1CCC2(CC1)CN(c1ccccn1)C2 | x | 16µM | x | x | n | x
COc1ccc(/C=C2\SC(=S)N(CCCC(=O)Nc3cc(C)on3)C2=O)cc1OC | n | 5µM | n | x | 2µM | n
CC(C)(C)c1cc(C(=O)N/N=C/c2ccccc2O)n(-c2ccccc2)n1 | u | 1.12µM | u | n | 0.631µM | n
CCOC(=O)CSC1=NC(=O)/C(=C/c2ccc(OC)cc2)S1 | 7.1µM | u | u | 7.9µM | n | n
COc1cc(OC)c(OC)cc1CN1CCCC(n2cc(C(=O)N3CCCCC3)nn2)C1 (centres undefined) | x | x | x | n | x | x
Cc1ccc2c(Cl)cc(Cl)c(OCC(=O)Nc3ccc(C)c(S(=O)(=O)N(C)C)c3)c2n1 | x | 7.1µM | x | x | 7.1µM | x
O=[N+]([O-])c1ccc(N=Nc2c(Cl)cc(O)cc2Cl)cc1 | x | 5µM | 1.1µM | u | u | 3.2µM
O=C(Nc1ccc(Br)cn1)c1cnn2c1NC(=C1CC1)C=C2C(F)F | x | x | n | x | x | n
O=C(Nc1cccc(C(F)(F)F)c1)Nc1cc(Cl)ccc1C(=O)O | x | n | x | x | n | x
